Bioassay records from PubChem BioAssay.
The list is not random: actives were taken first. Their share in the collection is about 19%.
TDP1 cell noCPT: qHTS for Inhibitors of human tyrosyl-DNA phosphodiesterase 1 (TDP1): qHTS in cells in absence of CPT. DT40 Tdp1-/- hTDP1 cells, no CPT, ATP luminescence, 48 h. Potency, µM (doses to about 46.2 µM), for inactives: top-dose activity change, negative = growth inhibition, most hits filed as inhibitors. 15% of 420,000 active; note: potency is the fitted concentration of half-maximal effect; nearly all actives have a fitted effect of over 55% in size
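Chicken DT40 Tdp1-/- cells stably complemented with human TDP1 were seeded at 400 cells/well with DMSO in place of 20 nM camptothecin. After compound pinning, cells grew at least 48 hr at 37 °C; viability read by CellTiter-Glo luminescence.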
HT1080 IDH1KD tx: qHTS for induction of synthetic lethality in tumor cells producing 2HG: qHTS for the HT-1080-IDH1KD cell line; HT-1080 IDH1 knockdown viability, ATP luminescence, 48 h; 2% of 360,000 active; Potency, µM (titrated, usually from 46.1 µM), without a hit: at the top dose activity, negative = toxicity, actives largely listed as cytotoxic;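 note: potency is the fitted concentration of half-maximal effect; 0% = DMSO wells and -100% = cell-free medium wells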
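Using the IDH1-knockdown HT-1080 line run in the same batch and compound series as the NT line, viability after 48 h at 37 °C was determined by CellTiter-Glo luminescence and expressed as % activity.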
DT40 TDP1 CPT: qHTS for Inhibitors of human tyrosyl-DNA phosphodiesterase 1 (TDP1): qHTS in cells in presence of CPT | chicken DT40 Tdp1-/-;hTDP1 cells + 20 nM CPT, ATP luminescence, 48 h | Potency, µM (highest dose often 46.2 µM), without a hit: top-dose activity change, negative = growth inhibition, hits mostly inhibitors | 12% of 420,000 active; note: potency is the fitted concentration of half-maximal effect; nearly all actives have a fitted effect of over 55% in size
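Chicken DT40 Tdp1-/- cells complemented with human TDP1, 400 cells/well, exposed to compounds plus 20 nM camptothecin for at least 48 h at 37 C; viability read as ATP content by CellTiter-Glo luminescence.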
IL-1B inflam inh: qHTS for Inhibitors of Inflammasome Signaling: IL-1-beta AlphaLISA Primary Screen | THP-1 LPS/ATP IL-1B secretion, AlphaLISA, 16 h; stronger effect = lower value | activity change, % at 57.5 µM | 4.7% of 360,000 active | AID 743279, 2014; in the data active = activity change below about -50%; inconclusive = mostly about -30% to -49%
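Secreted IL-1B measured by AlphaLISA bead assay after 16 h compound exposure of THP-1 cells; compounds (final up to 57.5 uM) added 1 h before LPS (250 ng/mL) and ATP (1.25 mM) stimulation; lower signal means less secretion.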
HT1080NT lethal: qHTS for induction of synthetic lethality in tumor cells producing 2HG: qHTS for the HT-1080-NT fibrosarcoma cell line; Potency, µM (highest dose often 46.1 µM), for inactives: at the highest dose activity, negative = less viability, actives largely listed as cytotoxic; 1.6% of 360,000 active; HT-1080-NT fibrosarcoma viability, CellTiter-Glo ATP luminescence, 48 h;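 note: NT is the 2HG producing partner of a matched IDH1 knockdown line; potency is the fitted concentration of half-maximal effect; 0% = DMSO-treated cells and -100% = media-only wells without cells; nearly all actives have a fitted effect of over 55% in size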
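HT-1080-NT fibrosarcoma cells (2HG-overproducing), 750 cells/well in RPMI with 5% FBS, dosed after 2 h and incubated 48 h at 37C. CellTiter-Glo luminescence normalized to DMSO and no-cell wells; concentration-response curves fitted and classed.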
Starred values were filed as active, the others as inactive; i = inactive; ? = inconclusive; . = no result shown; ! = not active in a repeat. Unless noted, calls come from the whole dose curve; as a rule, active = well fitted curve in the direction sought with a large enough effect; inconclusive = small, poorly fitted or top-dose-only effect, or another doubt; inactive = no such curve, though single readings can be large; an effect the other way counts as inactive or inconclusive. Unless noted, % is set by controls: 0 for no effect and ±100 for the full control effect.

SMILES | TDP1 cell noCPT | HT1080 IDH1KD tx | DT40 TDP1 CPT | IL-1B inflam inh | HT1080NT lethal
CC(C)c1ccc2[nH]c(O)c(N=NC(=S)NCCc3ccccc3)c2c1 | 8.2µM* | ? | 18.4µM* | 27.6 | ?
C[C@@H]1CCCCO[C@H](CN(C)S(=O)(=O)c2cccs2)[C@@H](C)CN([C@H](C)CO)C(=O)c2cc(NC(=O)Nc3ccc4c(c3)OCO4)ccc2O1 | ? | 9.5% | ? | ? | -13.3%
Oc1ccc(C[C@H]2CN([C@@H](Cc3cccc(O)c3)CN3CCC[C@@H]3CN3C(=S)NC[C@@H]3Cc3ccccc3)C(=S)N2CC2CCCCC2)cc1 | 2.91µM* | 23.1µM* | 3.66µM* | -11.8 | 18.4µM*
COc1ccc(OC)c(CCNc2ncnc3onc(C)c23)c1 | 5.17µM* | . | 7.31µM* | . | .
Clc1ccc(/C(Cc2nc3ccccc3[nH]2)=N\Nc2ccccc2)cc1 | ? | ? | ? | -84.4* | ?
CC(C)CNC(=O)[C@H](Cc1ccccc1)NC(=O)c1cccs1 | -11.5% | -1.9% | -1.9% | -4.7 | 10.0%
Cc1nn(C)cc1CNC(=O)c1ccc(F)cc1 | -21.0% | 11.3% | -6.1% | 3.9 | 10.7%
COc1ccc(Nc2nc(N)nc(CN3CCN(c4ccc(F)cc4)CC3)n2)cc1 | 14.6µM* | -2.1% | ? | ? | -17.3%
CCc1ccc(NC(=O)N(Cc2c[nH]c3ccccc23)C2CCCCC2)cc1 | 6.51µM* | . | 7.31µM* | . | .
CCOC(=O)N1CCN(Cc2nc3cc(NC(=O)CC(C)C)ccc3n2C)CC1 | ? | 5.6% | -22.7% | 9.7 | 3.9%
COc1ccc(CCNc2nc3cc(OC)c(OC)cc3c3nc(-c4ccccc4)nn23)cc1OC | 2.91µM* | . | 5.8µM* | . | .
CCc1nc(N2CCCCC2C)c2oc3ccccc3c2n1 (configuration not stated) | 25.9µM* | ? | 29.1µM* | 25.9 | ?
COc1ccc(C(=O)CCN2CCN(c3ccccc3F)CC2)cc1 | 3.66µM* | ? | 4.61µM* | 0.0 | ?
Cc1cc(C)c2c(N)c(C(=O)Nc3ccccc3F)sc2n1 | 13.4% | 14.1% | 21.1% | ? | 4.5%
Cc1cc(C)nc(SC2CC(=O)N(c3ccc(Br)cc3)C2=O)n1 (configuration not stated) | ? | -10.6% | ? | 29.1 | -5.1%
CS(=O)(=O)N(CC(=O)N/N=C/c1cc2c(cc1Br)OCO2)c1ccccc1Br | 14.6µM* | -12.1% | ? | ? | -2.2%
COc1ccc(CCN2C(=O)c3[nH]nc(-c4ccccc4O)c3C2c2ccccc2)cc1 (configuration not stated) | 5.8µM* | . | 5.17µM* | . | .
O=C(C[N+]1(CCO)CCOCC1)c1cccs1 | 0.7% | . | 2.4% | . | .
Cc1[nH]nc2nc(SCC(=O)NCCC3=CCCCC3)n(-c3ccc(Br)cc3)c(=N)c12 | 8.2µM* | ? | 11.6µM* | -3.7 | 20.6µM*
CC(C)C[C@H](NC(=O)[C@H](Cc1ccccc1)NC(=O)c1cnccn1)B(O)O | 0.0075µM* | . | 0.0042µM* | . | .
O=C(/C=C/c1ccccc1Cl)c1cccnc1 | 16.4µM* | ? | 7.31µM* | ? | ?
O=S(=O)(O)c1nc2ccccc2[nH]1 | 0.9% | -0.4% | 2.2% | 4.0 | -2.1%
COC(=O)c1[nH]c2ccc(Br)cc2c1NC(=O)C(C)N1CCN(C2CCCCC2)CC1 (configuration not stated) | 16.4µM* | 20.6µM* | 5.17µM* | -81.8* | ?
Oc1c(C(c2ccccc2Cl)N2CCCC2)ccc2cccnc12 (configuration not stated) | 16.4µM* | ? | 14.6µM* | 88.0 | ?
O=C(Nc1ccc(N2CCCCCC2)cc1)c1ccccc1Cl | 16.4µM* | 8.2µM* | 13µM* | ? | 11.6µM*
SMILES | TDP1 cell noCPT | HT1080 IDH1KD tx | DT40 TDP1 CPT | IL-1B inflam inh | HT1080NT lethal
Cc1cc(C)nc(N2CCCC(C(=O)Nc3cccc(Cl)c3)C2)n1 (configuration not stated) | ? | 2.1% | ? | 25.5 | 0.0%
O=C(C1=C[C@H](c2ccccc2)C[C@H](OCc2ccc(CO)cc2)O1)N1CCN(Cc2ccccc2)CC1 | ? | -8.7% | ? | -60.1* | -15.2%
CC1CCN(C(=O)Cn2nnc(-c3ccc([N+](=O)[O-])cc3)n2)CC1 | 1.4% | -1.3% | -14.1% | 6.7 | 2.6%
COc1ccc2ccc3cccc[n+]3c2c1 | -4.8% | -17.6% | 4.6% | -7.7 | -12.3%
COc1ccc(N2C(=O)CSC23C(=O)Nc2ccccc23)cc1 (configuration not stated) | -22.5% | -1.1% | -13.6% | 19.7 | -6.8%
CN(C)c1cccc(Nc2ccc(-c3ccc(OC(F)(F)F)cc3)cn2)c1 | ? | 3.9% | ? | -17.3 | 15.0%
OC(c1ccc(OCc2ccccc2)cc1)c1nnc(-c2ccccc2)o1 (configuration not stated) | 16.4µM* | -26.8% | 20.6µM* | -8.5 | -28.2%
O=C(Nc1ccc(-n2cnnn2)cc1)C1CCCN1C(=O)Nc1ccc(Br)cc1 (configuration not stated) | ? | -6.6% | 2.3% | -57.7* | -11.1%
COc1ccc(-c2cc(C(=O)NN3CCOCC3)c3ccccc3n2)cc1OC | ? | -1.4% | ? | -21.2 | 1.0%
OC[C@@H]1CN(Cc2ccc(-c3ccccc3)cc2)C[C@H](n2cnc3c(NC4CCC4)ncnc32)O1 | 4.11µM* | 16.4µM* | 4.11µM* | -17.9 | 13µM*
CCOC(=O)N1CCN(S(=O)(=O)c2ccc3c(c2)SC(C)C(=O)N3)CC1 (configuration not stated) | 9.2µM* | -10.7% | 13µM* | 18.9 | -1.1%
Cc1ccc(-c2csc(NC(=O)COC(=O)c3cccc(S(=O)(=O)N4CCOCC4)c3)n2)cc1 | -18.9% | -16.9% | -22.5% | -4.4 | 1.8%
NC(=O)c1cccc(Nc2nc(C(N)COCc3ccccc3)cs2)n1 (configuration not stated) | ? | -28.6% | 18.4µM* | -25.5 | -17.6%
O=C(O)C1CCCN(C(=O)NCc2ccccc2)C1 (configuration not stated) | -6.3% | 8.0% | -10.6% | -16.4 | 15.9%
O=C(Nc1ccccc1)C1CCCN1/C=C/C(=O)C(F)(F)F (configuration not stated) | -12.1% | 1.3% | -29.0% | -8.2 | -3.6%
CC(CN1CCCCC1)OC(=O)/C=C/c1ccccc1 (configuration not stated) | 22.0% | -1.5% | -3.2% | 18.8 | 5.6%
COc1ccc(OC)c(NS(=O)(=O)c2ccc(-c3cc(C)no3)s2)c1 | 0.581µM* | . | 1.3µM* | . | .
Cc1ccccc1NC(=O)Cc1c[nH]c2ccccc12 | ? | 1.1% | -20.2% | 10.0 | 0.2%
CC(C)NC(=O)CCSc1nc(-c2ccc3c(c2)OCO3)cc(C(F)(F)F)n1 | 8.2µM* | . | 13µM* | . | .
O=C(NCCc1c[nH]c2ccccc12)/C(=C/c1cccnc1)NC(=O)c1ccco1 | -7.7% | 0.5% | 1.0% | -0.3 | 3.9%
